For 51 molecules, Potency, viability change, negative = cytotoxic and activity change, negative = cytotoxicity results are on record in PubChem BioAssay (Tox21).

Structures are written as SMILES. Inconclusive results are not listed. A number with no mark means an inactive call. Calls of active or inactive are those of the source. Calls follow the shape of the dose curve; as a rule, active = well fitted cell-killing curve with a large enough effect in the repeat runs; inconclusive = weak or mixed curves, or effect the other way; inactive = flat fitted curve, though single readings scatter.

Experiment [1] is described as follows: cAMP Responsive Elements (CRE) small molecule antagonists, cell-based qHTS assay: qHTS cell viability counter screen (AID 2060913). Also: nearly all actives have a fitted effect of over 40% in size. The method, boiled down:
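Cytotoxicity read in the same wells as the CRE-bla HEK293T antagonist assay: after 3 h compound with 0.25 uM NKH477 final and 2 h beta-lactamase substrate, CellTiter-Glo luminescence measured.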

Experiment [2] can be described thus: cAMP Responsive Elements (CRE) small molecule agonists, cell-based qHTS assay: qHTS cell viability counter screen (AID 2060914). Also: nearly all actives have a fitted effect of over 50% in size. In short, it runs like this: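 Luminescence read-out (CellTiter-Glo, 30 min RT) of ATP-based viability in CRE-bla HEK 293T cells, run in the same wells as the β-lactamase reporter assay after 3 h compound treatment at 37 °C.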
% is scaled to controls: 0 for no effect and ±100 for the full control effect; potency is read from the fitted curve at half-maximal effect.

Take `N#CC(C#N)=Cc1ccc(O)c(O)c1`: the Potency result in experiment [1] and in experiment [2] was “inactive” throughout.
`FC(F)OC(F)(F)C(F)Cl` (configuration not stated): the Potency entry in experiment [1] and in experiment [2] was “inactive” throughout.
Take `C[C@]12CCC(=O)C(O)=C1CC[C@@H]1[C@@H]2CC[C@]2(C)C(=O)CC[C@@H]12`: the Potency result in experiment [1] and in experiment [2] was “inactive” each time.
Take `ClC1=C(Cl)[C@]2(Cl)[C@@H]3[C@@H](Cl)[C@@H](Cl)C[C@@H]3[C@@]1(Cl)C2(Cl)Cl`: the Potency entry in experiment [1] and in experiment [2] was “inactive” in each case.
In the case of `CCn1cc[n+](C)c1` (tested in a mixture with another compound), the Potency entry in experiment [1] and in experiment [2] was “inactive” each time.
Turning to `CN1C(=O)C(O)N=C(c2ccccc2)c2cc(Cl)ccc21` (configuration not stated), the Potency result in experiment [1] and in experiment [2] was “inactive” throughout.
On to `Clc1ccc(C(Cl)(Cl)Cl)cc1Cl`, for which the Potency result in experiment [1] and in experiment [2] was “inactive” throughout.
Turning to `CNC(=O)O/N=C/C(C)(C)S(C)(=O)=O`, the Potency entry in experiment [1] and in experiment [2] was “inactive” each time.
In the case of `C=CC(=O)OCCCCOC(=O)C=C`, the Potency entry in experiment [1] and in experiment [2] was “inactive” throughout.
On to `CCC(C(N)=O)N1CCCC1=O` (configuration not stated), for which the Potency result in experiment [1] and in experiment [2] was “inactive” throughout.
As to `CCCCCC[n+]1ccccc1`, the Potency result in experiment [1] and in experiment [2] was “inactive” in each case.
For `CCC(=O)O[C@H]1CC[C@H]2[C@@H]3CCC4=CC(=O)CC[C@]4(C)[C@H]3CC[C@]12C`, the Potency result in experiment [1] and in experiment [2] was “inactive” throughout.
Take `O=C(C(Cl)(Cl)Cl)C(Cl)(Cl)Cl`: the Potency entry in experiment [1] and in experiment [2] was “inactive” each time.
On to `CN(CCCC(=O)c1cccnc1)N=O`, for which the Potency entry in experiment [1] and in experiment [2] was “inactive” each time.
In the case of `C=C(C)C(=O)[O][Sn]([CH2]CCC)([CH2]CCC)[CH2]CCC`, the results for the Potency in experiment [1] and in experiment [2] were 7.7 µM (active) and 4.86 µM (active), respectively.
For `COc1ccc2[nH]cc(CCN(C(C)C)C(C)C)c2c1` the same measures were “inactive” and “inactive”.
With `Cc1nn(-c2cc(NS(C)(=O)=O)c(Cl)cc2Cl)c(=O)n1C(F)F`, the Potency entry in experiment [1] and in experiment [2] was “inactive” in each case.
As to `Oc1cccc(-c2ccccc2)c1`, the Potency entry in experiment [1] and in experiment [2] was “inactive” in each case.
In the case of `CC(C(=O)c1ccccc1)N(C)C` (configuration not stated), the Potency result in experiment [1] and in experiment [2] was “inactive” each time.
As for `[O-][Cl+]O`, the Potency result in experiment [1] and in experiment [2] was “inactive” in each case.
Turning to `COc1nc(NC(C)C)nc(NC(C)C)n1`, the Potency entry in experiment [1] and in experiment [2] was “inactive” each time.
As for `CCC[N+](=O)[O-]`, the Potency entry in experiment [1] and in experiment [2] was “inactive” in each case.
For the molecule `CCc1cccc(C)c1N(C(=O)CCl)[C@@H](C)COC`, the Potency entry in experiment [1] and in experiment [2] was “inactive” throughout.
As to `CCC1COC(Cn2cncn2)(c2ccc(Cl)cc2Cl)O1` (configuration not stated), the Potency entry in experiment [1] and in experiment [2] was “inactive” each time.
On to `O=C1OC(c2ccc(O)c(S(=O)(=O)O)c2)(c2ccc(O)c(S(=O)(=O)O)c2)c2c(Br)c(Br)c(Br)c(Br)c21`, for which the Potency result in experiment [1] and in experiment [2] was “inactive” throughout.
Take `O=C([O-])c1ccccn1.O=C([O-])c1ccccn1.O=C([O-])c1ccccn1.[Cr+3]`: the Potency entry in experiment [1] and in experiment [2] was “inactive” each time.
In the case of `COC(=O)C1=CCCN(C)C1`, the Potency entry in experiment [1] and in experiment [2] was “inactive” in each case.
For `CC(COc1ccc(Oc2ccccc2)cc1)Oc1ccccn1` (configuration not stated), the Potency result in experiment [1] and in experiment [2] was “inactive” throughout.
For `CCBr`, the Potency entry in experiment [1] and in experiment [2] was “inactive” throughout.
Turning to `COC(=O)c1cc(Oc2ccc(Cl)cc2Cl)ccc1[N+](=O)[O-]`, the Potency entry in experiment [1] and in experiment [2] was “inactive” each time.
Turning to `O=C/C=C/c1ccccc1`, the Potency result in experiment [1] and in experiment [2] was “inactive” each time.
As to `Oc1cccc(Cl)c1Cl`, the Potency entry in experiment [1] and in experiment [2] was “inactive” in each case.
Consider `C[C@]1(O)CC[C@H]2[C@@H]3CCC4=CC(=O)CC[C@]4(C)[C@@]3(F)[C@@H](O)C[C@@]21C`, for which the Potency result in experiment [1] and in experiment [2] was “inactive” throughout.
Consider `O=S(=O)(Cl)Cl`, for which the Potency entry in experiment [1] and in experiment [2] was “inactive” throughout.
Regarding `NC(=O)c1cc([N+](=O)[O-])cc([N+](=O)[O-])c1`, the Potency result in experiment [1] and in experiment [2] was “inactive” each time.
Take `CC1=NNC(=O)N(/N=C/c2cccnc2)C1`: the Potency entry in experiment [1] and in experiment [2] was “inactive” throughout.
As for `ClP(Cl)(Cl)(Cl)Cl`, the Potency entry in experiment [1] and in experiment [2] was “inactive” throughout.
For `CC(=O)[O-].CC(=O)[O-].CC(=O)[O-].[Sb+3]`, in experiment [1], the viability change, negative = cytotoxic is 0.272% [at 3.27 µM]. Moreover, the activity change, negative = cytotoxicity in experiment [2] is -8.91% [at 3.27 µM].
For `Cc1cccc(C#N)c1`, the Potency result in experiment [1] and in experiment [2] was “inactive” throughout.
Turning to `COP(=S)(OC)SCn1nnc2ccccc2c1=O`, the Potency result in experiment [1] and in experiment [2] was “inactive” throughout.
For the molecule `N#Cc1c2ccccc2cc2ccccc12`, the Potency result in experiment [1] and in experiment [2] was “inactive” in each case.
In the case of `CCCCn1cc[n+](C)c1.[Cl][Fe-]([Cl])([Cl])[Cl]`, the Potency entry in experiment [1] and in experiment [2] was “inactive” each time.
As to `CNC(=O)O/N=C(/CSC)C(C)(C)C`, the Potency result in experiment [1] and in experiment [2] was “inactive” in each case.
For `C[N+](C)(C)CC(=O)O`, the Potency entry in experiment [1] and in experiment [2] was “inactive” in each case.
With `CC(C)(N)Cc1ccc(Cl)cc1`, the Potency result in experiment [1] and in experiment [2] was “inactive” each time.
On to `CC(Oc1cccc(Cl)c1)C(=O)O` (configuration not stated), for which the Potency entry in experiment [1] and in experiment [2] was “inactive” each time.
Regarding `CC[C@H]1C[C@H]2[C@@H]3CCC4=CC(=O)CC[C@@H]4[C@H]3CC[C@]2(C)[C@H]1O`, the Potency result in experiment [1] and in experiment [2] was “inactive” each time.
With `O=C1OC(CCN2CCCCC2)OC1(c1ccccc1)c1ccccc1` (configuration not stated), the Potency entry in experiment [1] and in experiment [2] was “inactive” in each case.
On to `CCNc1nc(Cl)nc(NC(C)C)n1`, for which the Potency result in experiment [1] and in experiment [2] was “inactive” in each case.
Regarding `CCCCCCCCc1ccc(O)cc1`, the Potency result in experiment [1] and in experiment [2] was “inactive” in each case.
Take `Nc1ccccc1C(=O)Oc1ccc2ccccc2c1`: the Potency entry in experiment [1] and in experiment [2] was “inactive” throughout.
